Measurements as given in PubChem BioAssay AID449762 (Southern Research Specialized Biocontainment Screening …, 2010).
The whole screen tested about 330,000 compounds, of which about 1,900 (0.58%) were called active. Another 4% or so got no clear call; they are omitted. Cut-off read from the data, not from the text of the source: inconclusive = inhibition above about 70% without an active follow-up result; inactive = below that. The list is a sample of the results. Entries with a potency or affinity are not part of this list.

Test: M. tuberculosis growth inhibition, HTS (AID 449762);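 note: bacterial growth assessed after seven days of incubation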
Settings: M. tuberculosis H37Rv growth inhibition, 7H9 media; at 25 µM; active compounds read high
In the case of `Cc1ccc(N2CC(C(=O)Nc3cccc(C(=O)NC4CC4)c3)CC2=O)cc1` (stereo not given), the inhibition is reported as -1.62% (inactive).
For `C/C(=N\Nc1nncc2ccccc12)c1ccc(O)cc1`, the inhibition was 13.3% (inactive).
For `COc1ccc(CC(=O)Oc2ccccc2C)cc1`, the inhibition was 10.5% (inactive).
In the case of `CCN(CC)c1ccc(/C=N/NC(=O)c2ccc3nc[nH]c3c2)cc1`, the inhibition is reported as 5.47% (inactive).
For `CNC(=O)COc1coc(CN2CCN(c3ccccc3)CC2)cc1=O`, the inhibition was -6.51% (inactive).
In the case of `CC(NC(=O)/C(=C\c1cccc([N+](=O)[O-])c1)NC(=O)c1ccco1)C(=O)O` (stereo not given), the inhibition is reported as 2.24% (inactive).
For `CCOC(=O)c1c(NC(=O)c2cc(-c3cccc(O)c3)on2)sc(C(C)=O)c1C`, the inhibition was 2.98% (inactive).
In the case of `CC1CCCCN1Cc1c(O)ccc2c(=O)c(-c3nc4ccccc4s3)coc12` (stereo not given), the inhibition is reported as 6.43% (inactive).
In the case of `Cc1oc2c(CN3CCCC(C)C3)c(O)ccc2c(=O)c1-c1ccccc1` (stereo not given), the inhibition is reported as 0.44% (inactive).
In the case of `Cc1cccc(-n2nnnc2SCC(=O)N(CC(C)C)c2c(N)n(CC(C)C)c(=O)[nH]c2=O)c1`, the inhibition is reported as 1.22% (inactive).
For `CC(C)Cc1nc2oc3c(NCC(C)O)ncnc3c2c2c1CCCC2` (stereo not given), the inhibition was 2.05% (inactive).
With `CC(C)Cc1nc2oc3c(Cl)ncnc3c2c2c1CCCC2` the inhibition was 2.35% (inactive).
For `CC(C)c1ccc(CCNC(=O)c2cccc(S(=O)(=O)N3CCN(C)CC3)c2)cc1`, the inhibition was -4.06% (inactive).
With `O=C1CCN(CCc2ccccc2)CCN1[C@H](CSc1ccccc1)Cc1ccccc1` the inhibition was 13.6% (inactive).
For `CCCN1CCC(=O)N([C@H](CSc2ccc(OC)cc2)Cc2ccccc2)CC1`, the inhibition was 0.11% (inactive).
For `Cc1cc(C(=O)CSc2nc(N)cc(N)n2)c(C)n1CC1CCCO1` (stereo not given), the inhibition was -3.69% (inactive).
For `CCn1c(=O)c2cc(C(=O)NC(C)C)sc2c2ccccc21`, the inhibition was -0.74% (inactive).
For `Cc1c(OCc2nn[nH]n2)ccc2c3c(c(=O)oc12)CCCC3`, the inhibition was -3.72% (inactive).
For `COc1ccccc1OCC(=O)Nc1ccc(S(=O)(=O)N(C)c2ccccc2)cc1`, the inhibition was -13.2% (inactive).
With `COc1nc(-c2ccccc2)cc(C(F)(F)F)n1` the inhibition was -3% (inactive).
With `COc1ccccc1-c1cc(C(F)(F)F)nc(S(C)(=O)=O)n1` the inhibition was 2.66% (inactive).
For `O=C(NC(=S)Nc1ccc(CN2CCOCC2)cc1)c1cc2ccccc2o1`, the inhibition was 68.5% (inactive).
In the case of `COc1ccc(-n2c(-c3ccc(Br)cc3)n[nH]c2=S)cc1`, the inhibition is reported as 7.43% (inactive).
In the case of `C=CCN(c1nc(C)cc(OC)n1)S(=O)(=O)c1ccccc1`, the inhibition is reported as -6.07% (inactive).
For `CC(OC(=O)/C=C/c1ccc2ccccc2n1)C(=O)Nc1ccc(S(N)(=O)=O)cc1` (stereo not given), the inhibition was 11.9% (inactive).
For `CC(OC(=O)/C=C/c1ccc2ccccc2n1)C(=O)N(C)c1ccccc1` (stereo not given), the inhibition was -4.67% (inactive).
In the case of `NC(=O)c1ccccc1OCC(=O)Nc1cccnc1Cl`, the inhibition is reported as 2.44% (inactive).
For `CCCc1ccc(Oc2cc(N3CCOCC3)nc(-c3ccccc3)n2)cc1`, the inhibition was 17.9% (inactive).
In the case of `O=C(O)c1cccc(N/N=C/c2cc(Br)cc(Br)c2O)c1`, the inhibition is reported as -15.9% (inactive).
For `CN(/N=C/c1cc(Br)cc(Br)c1O)c1ccccc1`, the inhibition was 3.99% (inactive).
With `Cc1ccc(C(=O)Nc2ccccc2C(=O)N2CCCCC2C)cc1` (stereo not given) the inhibition was -0.75% (inactive).
For `COCC(=O)Nc1ccc(N2CCOCC2)c(S(=O)(=O)Nc2ccccc2OC)c1`, the inhibition was 1.36% (inactive).
With `CCCCCCn1c2c(c(=N)c3c1CCC3)CCC2` the inhibition was -4.99% (inactive).
In the case of `CCCCn1c2c(c(=N)c3c1CCC3)CCC2`, the inhibition is reported as -1.93% (inactive).
In the case of `Cc1noc(C)c1COC(=O)COc1ccc(C#N)cc1`, the inhibition is reported as 6.51% (inactive).
With `Cc1ccc(OCC(=O)OCc2c(C)noc2C)cc1C` the inhibition was 3.24% (inactive).
For `COc1ccc(/C=C/C(=O)OCC(=O)NCC2CCCO2)cc1` (stereo not given), the inhibition was 2.24% (inactive).
In the case of `O=C(COC(=O)/C=C/c1ccc(F)cc1)NCC1CCCO1` (stereo not given), the inhibition is reported as 6.52% (inactive).
With `Cc1noc(C)c1CSc1nnc(-c2ccccc2)n1N` the inhibition was 6.07% (inactive).
For `CCc1cc(C(=O)Nc2ccccc2)cs1`, the inhibition was -4.05% (inactive).
In the case of `CCOC(=O)Nc1ccc(C)cc1Br`, the inhibition is reported as -1.99% (inactive).
For `COc1ccc(NC(=O)c2nc[nH]c2C(=O)N(C)Cc2ccccc2)cc1`, the inhibition was 9.08% (inactive).
In the case of `NC1=NC(=O)/C(=C/C=C/c2cccs2)S1`, the inhibition is reported as 18.7% (inactive).
For `COc1ccc(C(=O)Nc2c(N)nc(SCC(=O)NCC3CCCO3)[nH]c2=O)cc1` (stereo not given), the inhibition was 11.2% (inactive).
For `CCN(CC)C(=O)c1sc2nc(Cc3ccccc3)[nH]c(=O)c2c1C`, the inhibition was 4.02% (inactive).
With `CCN(CC)C(=O)c1sc2nc(-c3ccncc3)[nH]c(=O)c2c1C` the inhibition was -4.66% (inactive).
With `COc1ccc(-n2c(O)c(/C=C3\C=Nc4ccc(Br)cc43)c(=O)[nH]c2=O)c(OC)c1` the inhibition was -3.48% (inactive).
For `CCn1c(CSc2nnc(-c3ccc4c(c3)OCO4)o2)nc2cc(S(=O)(=O)N(C)C)ccc21`, the inhibition was -2.02% (inactive).
In the case of `O=C(c1cc(-c2cccc(Cl)c2)nc2ccccc12)N1CCCC1`, the inhibition is reported as 4.01% (inactive).
For `COc1ccc(OC)c(C2CC(c3c(-c4ccccc4)c4cc(Cl)ccc4[nH]c3=O)=NN2S(C)(=O)=O)c1` (stereo not given), the inhibition was 44.4% (inactive).
With `COc1ccc(C2CC(c3c(-c4ccccc4)c4cc(Cl)ccc4[nH]c3=O)=NN2S(C)(=O)=O)cc1OC` (stereo not given) the inhibition was 7.95% (inactive).
In the case of `O=C(NCc1cccnc1)c1noc2c1CCCC2`, the inhibition is reported as -1.71% (inactive).
With `CCOC(=O)c1nsnc1NCCCl` the inhibition was 4.35% (inactive).
With `C/C(=N\Nc1ccc(S(=O)(=O)N2CCCCC2)cn1)c1ccc(O)cc1` the inhibition was -0.43% (inactive).
In the case of `COc1cccc(/C(C)=N/Nc2ccc(S(=O)(=O)N3CCCCC3)cn2)c1`, the inhibition is reported as -2.89% (inactive).
For `CC(=O)Nc1ccc(S(=O)(=O)Nc2ccccc2N2CCOCC2)cc1`, the inhibition was 5.3% (inactive).
With `CCCCN(C)CCCNC(=O)c1cn(CC)c2ccc(S(=O)(=O)N3CCOCC3)cc2c1=O` the inhibition was 3.29% (inactive).
In the case of `CCCN(CCC)CCCNC(=O)c1cn(CC)c2ccc(S(=O)(=O)N3CCOCC3)cc2c1=O`, the inhibition is reported as 3.73% (inactive).
With `Cc1ccc(S(=O)(=O)n2nc(OC(=O)c3ccccc3F)cc2N)cc1` the inhibition was 1.24% (inactive).
For `O=c1[nH]nnc2sc3c(c12)CCCC3`, the inhibition was 1.62% (inactive).
